Screens: PubChem, National Center for Advancing Translational Sciences (NCATS)
Pin1 inh: qHTS Assay to Find Inhibitors of Pin1; Peptidyl-prolyl cis-trans isomerase NIMA-interacting 1 (Homo sapiens), Q13526; Pin1 FP peptide displacement, HiFluor488, 10 min; Potency, µM (series often up to 115 µM), most hits filed as inhibitors; hit rate 0.009% among 390,000; AID 504891, 2011; active = well fitted inhibition curve with a large enough effect in the polarisation, with a control signal flat, not every such curve was filed as active; inconclusive = small, poorly fitted or top-dose-only effect, or effect the other way, or a change in a side signal; inactive = no such curve, though single readings can be large or run the other way; the % refers to the polarisation
ClpP mod: qHTS Assay for Activators of ClpP; purified B. subtilis ClpP, FRET peptide cleavage, 20 min; Potency, µM (top dose mostly 57.5 µM); hit rate 1.9% among 340,000; active = well fitted falling curve with a large enough effect; inconclusive = small, poorly fitted or top-dose-only effect; inactive = no such curve, though single readings can be large or run the other way; also: the source files actives as falling curves though it sought activators and does not explain the sign; nearly all actives have a fitted effect of over 65% in size
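Buffer: 100 mM Tris/HCl pH8, 100 mM KCl, 0.05% low protease BSA, 2.5% glycerol, 0.01% Tween-20. ClpP 10 microg/mL final; 20 min RT; delta FRET normalized to ADEP and DMSO controls.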
Integrin act MD: qHTS for Activators of Integrin-Mediated Alleviation for Muscular Dystrophy. Potency, µM (titrated, usually from 38.3 µM), usual class: activators. AID 624291, 2012. alpha7betagal myoblasts, beta-gal FDG fluorescence, 48 h. hit rate 0.064% among 350,000; also: nearly all actives have a fitted effect of over 60% in size
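Alpha7betagal+/- myoblasts (passage 13) were plated 16-24 hr, then exposed to compounds (1:260 dilution of DMSO stock) for 48 hours at 37C. After MPER lysis, β-galactosidase reporter activity was read as FDG fluorescence (ex 480/em 540) after 30 minutes.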
USP2a block: qHTS Assay for Inhibitors of Ubiquitin-specific Protease USP2a Using CHOP2 as the Reporter; Potency, µM (highest dose often 38.3 µM), usual class: inhibitors; hit rate 0.01% among 330,000; USP2 core, Ub-CHOP2 coupled fluorogenic reporter, 485/531; Ubiquitin carboxyl-terminal hydrolase 2 (Homo sapiens), O75604
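Cell-free coupled assay: 10nM USP2 core preincubated 30min RT with compound in Tris-HCl pH 8.0/CaCl2/CHAPS buffer, then 25nM Ub-CHOP2 and 25nM reporter substrate; fluorescence (Ex 485/Em 531) read after 60min RT, normalized to NEM inhibition, concentration-response curves fitted.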
IL2 activator: qHTS of IL-2 Activators; IL-2 activation reporter assay, cell-based qHTS; stimulated with anti-CD3/CD4/CD28 beads; in transgenic mouse T cells; activation, % (series mostly up to about 46 µM); hit rate 0.065% among 360,000; in the data active = activation above about 50%; inconclusive = mostly about 30% to 49%
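First, unstimulated transgenic mouse T cells were exposed to compound for 60 min. Next, anti-CD3/anti-CD4-coated beads with anti-CD28 were added. Finally, after 18 h at 37 degrees C, EGFP and DsRed were imaged.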
PKM2 activator: qHTS Assay for Activators of Human Muscle isoform 2 Pyruvate Kinase; AID 1631, 2009; hit rate 0.34% among 260,000; Pyruvate kinase PKM (Homo sapiens), P14618; Potency, µM (top dose mostly 57.5 µM), hits mostly activators; purified PKM2, Kinase-Glo ATP luminescence, activation; response scale: 0% is enzyme alone, no compound; also: nearly all actives have a fitted effect of over 55% in size
Target sequence (P14618 whole entry, looked up, canonical isoform): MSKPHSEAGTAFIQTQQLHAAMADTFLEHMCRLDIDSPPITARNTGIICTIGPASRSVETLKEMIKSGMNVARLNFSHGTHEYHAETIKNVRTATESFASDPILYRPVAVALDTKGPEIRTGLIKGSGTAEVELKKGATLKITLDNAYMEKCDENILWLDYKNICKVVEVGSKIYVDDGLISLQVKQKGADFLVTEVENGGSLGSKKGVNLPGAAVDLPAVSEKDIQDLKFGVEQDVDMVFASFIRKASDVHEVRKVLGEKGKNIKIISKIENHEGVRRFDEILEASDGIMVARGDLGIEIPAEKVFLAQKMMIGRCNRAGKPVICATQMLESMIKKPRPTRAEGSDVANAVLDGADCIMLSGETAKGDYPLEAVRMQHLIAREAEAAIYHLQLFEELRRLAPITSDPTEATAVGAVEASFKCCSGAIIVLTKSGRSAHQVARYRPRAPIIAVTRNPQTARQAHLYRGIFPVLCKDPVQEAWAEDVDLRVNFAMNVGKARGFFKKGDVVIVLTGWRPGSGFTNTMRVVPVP
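Kinase-Glo luminescence reports ATP generated from ADP (0.1 mM) and PEP (0.5 mM) by purified hPK-M2 after 1 h at room temperature, pH 7.2 imidazole buffer; intermediate enzyme activity allows detecting inhibitors and activators.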
Numbers stand for hits; . = inactive; ? = inconclusive; / = no result shown; [ ] = dose if it differs, or a comment. The list is not random: actives were taken first. Their share in the collection is about 1.9%. Unless noted, calls follow the shape of the dose curve; as a rule, active = well fitted curve in the direction sought with a large enough effect; inconclusive = small, poorly fitted or top-dose-only effect, or another doubt; inactive = no such curve, though single readings can be large; an effect the other way counts as inactive or inconclusive.

SMILES	Pin1 inh	ClpP mod	Integrin act MD	USP2a block	IL2 activator	PKM2 activator
C[N+](C)(CCCCCI)c1ccc(/C=C/c2nc3ccccc3s2)cc1	/	.	/	/	/	/
Cc1c2ccccc2c(CSC(=N)N)c2ccccc12	/	/	/	/	/	.
COC(=O)c1c(NC(=O)c2ccccc2N(C)S(=O)(=O)c2ccccc2)sc2c1CCCC2	.	?	.	.	.	.
Cc1ccc(C(=O)NC2=NC(c3ccc(C)cc3)CC(=O)N2)cc1 (stereo not given)	.	.	/	/	/	/
COC(=O)c1ccc2[nH]c(C)cc(=O)c2c1	?	28µM	.	.	.	.
Oc1[nH]c2ccccc2c1N=Nc1cccc(Cl)c1	?	.	.	.	.	/
CCOc1ccc(-c2cc(NC(=O)c3ccc(C)cc3)c(C(=O)OC)s2)cc1	.	?	/	/	/	/
COc1ccc(N=Nc2[nH]c3ccc(C)cc3c2O)cc1	.	.	.	.	.	.
O=C(CNC1=NCCS1)c1c[nH]c2ccccc12	/	.	/	/	/	/
COc1cccc(C2=CC(c3ccccc3O)NC(C)(C)N2)c1 (stereo not given)	.	.	/	/	/	/
CNC(=O)c1cc(C)c(-c2ccccc2)s1	.	32µM	.[7.66 µM]	.	.	.
NNC(=O)Cn1c(-c2ccccc2)cc2ccccc21	.	.	.	.	.	.
O=S(=O)(c1ccccc1)N1CCN(c2nccc(-c3cccs3)n2)CC1	.	/	/	/	/	/
O=C(c1cc(Br)ccc1O)N(Cc1ccco1)Cc1cccs1	.	?	/	/	/	/
C(=Nc1cccnc1)c1ccnc2ccccc12	/	.	/	/	/	/
CC(C)(C)OC(=O)N1CCCC1C(=O)NC1COC2CC(n3ccc(=O)[nH]c3=O)OC12 (stereo not given)	.	/	/	/	/	/
Nc1c2c(nc3ccn(Cc4ccccc4)c(=O)c13)CCC2	.	32µM	.	.	.	14µM
O=C(COC(=O)C1(c2ccccc2F)CCCC1)NC1CCS(=O)(=O)C1 (stereo not given)	.	28.2µM	.	.	.	.
CC(=O)N(C1=C(Cl)C(=O)c2ccccc2C1=O)C1CCCCC1	.	.	.	.	.	3.55µM
Cc1ccc(NC(=O)Cn2c(/C=C/c3ccccc3)nc3ccccc32)cc1C	.	28µM	.[7.66 µM]	.	.	.
CCCCCOC(=O)Nc1ccc(S(=O)(=O)Nn2cnnc2)cc1	.	.	.	.	.	4.47µM
COc1cc(/C=C/C(=O)OCC(=O)Nc2cc(C)c(C)cc2[N+](=O)[O-])ccc1O	.	.	.	.	.	.
Cc1cccc(C)c1OC(=O)CSc1nnc(-c2ccc3c(c2)OCO3)o1	.	25µM	/	/	/	/
COc1cccc(CNC(=O)c2cc3cccc4c3n2CC(C)S4)c1OC (stereo not given)	.	35µM	/	/	/	/
COCCn1nnnc1C(c1cc2cc(C)ccc2[nH]c1=O)N1CCCCCC1 (stereo not given)	.	28.2µM	.	.	.	.
SMILES	Pin1 inh	ClpP mod	Integrin act MD	USP2a block	IL2 activator	PKM2 activator
N#Cc1nc(Nc2cccc(Br)c2)nc(NC2CCCC2)n1	.	/	/	/	/	/
COc1ccc(-c2c3c(nc4sc5c(=O)[nH]c(C)nc5c24)CCC3)cc1	.	28.2µM	.	.	.	.
C=C(c1nc2ccccc2s1)C1Cc2cccc3c2N(CCC3)C1 (stereo not given)	/	.	/	/	/	/
CCOc1ccc(-c2nnn(CC(=O)c3cc(OC)ccc3OC)n2)cc1	?	32µM	.	.	.	.
Cc1cc(=O)oc2cc(OCc3ccc(S(=O)(=O)N4CCOCC4)cc3)ccc12	.	3.16µM	.	.	.	.
O=C(Cn1c(-c2cccs2)cc2ccccc21)NCc1ccccc1Br	.	32µM	/	/	/	/
Cc1cc(C)n2c(Nc3c(C)cccc3C)c(-c3ccsc3)nc2n1	?	.	/	/	/	/
COc1cccc(CN(C(=O)c2ccco2)C2CCS(=O)(=O)C2)c1 (stereo not given)	.	.	.	.	.	/
